# Screening results deposited in PubChem BioAssay by National Center for Advancing Translational Sciences (NCATS).
# This is a sample that favours compounds with a hit; in the whole collection about 9.5% have one here.
# Pf growth 96h: P. falciparum growth inhibition at 96 hour, primary screen for plastid delayed-death inhibitors. P. falciparum luciferase reporter growth, 96 h. Potency, µM (top dose mostly 28.7 µM), without a hit: at the top dose activity change, negative = inhibition, actives largely listed as inhibitors. 6.9% of 320,000 active. AID 504834; note: % is set by controls: 0 for no effect and ±100 for the full control effect
#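 Luminescence readout: decreased luciferase signal marks inhibited growth of reporter-expressing P. falciparum in infected red cells (2% hematocrit, 0.05% parasitemia final), exposed to compound two generations (96 h, 37 C, 5% CO2).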
# RE007 growth inh: less growth of the S. pombe RE007 Vpr strain; Potency, µM (series often up to 92.2 µM), inactives show top-dose activity change, negative = less growth, usual class: inhibitors; S. pombe RE007 Vpr strain, BacTiter-Glo ATP luminescence, 24 h; 0.21% of 360,000 active; AID 651644; active = well fitted falling curve with a large enough effect; inconclusive = small, poorly fitted or top-dose-only effect; inactive = no such curve, though single readings can be large or run the other way; note: % is set by controls: 0 for no effect and ±100 for the full control effect; nearly all actives have a fitted effect of over 50% in size
#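 Fission yeast strain RE007, carrying one chromosomally integrated HIV-1 vpr copy, was seeded at OD 0.01 in PMG+AL medium with 23 nL pinned compound. After 24 h at 30 °C and 99% humidity, viability was read by BacTiter-Glo luminescence.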
# NS1 inh: inhibitors of influenza NS1 protein function; Potency, µM (titrated, usually from 46.1 µM), inactives show top-dose activity, positive = more growth; 0.4% of 270,000 active; calls by dose curve; note: actives are rising curves; nearly all actives have a fitted effect of over 50% in size
#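 In this qHTS, NS1 from influenza A is expressed in budding yeast, where it slows growth. Cells are switched from glucose to 2% galactose medium (pH 6.0, -URA), treated with compound, and growth recovery is read at OD600.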
# Pf growth 48h: inhibits P. falciparum growth in the first generation, 48 h; P. falciparum luciferase growth in erythrocytes, 48 h; Potency, µM (titrated, usually from 28.7 µM), for the others: at the highest dose activity change, negative = inhibition, hits mostly inhibitors; 5.9% of 310,000 active; AID 504832; note: % is set by controls: 0 for no effect and ±100 for the full control effect
#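 First compound was added to culture medium, then infected red cells at 0.1% parasitemia and 2% hematocrit (final). After incubation at 37 C under 5% CO2, luciferase detection reagent was dispensed and light output recorded.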
# SARS PLpro yeast: SARS-CoV PLP inhibition in yeast; 0.19% of 330,000 active; AID 485353; S. cerevisiae expressing SARS-CoV PLpro, growth rescue; Potency, µM (doses to about 32.9 µM), for the others: at the highest dose activity, positive = growth rescue, usual class: activators; calls by dose curve; note: 0% is about no effect; nearly all actives have a fitted effect of over 55% in size
# * marks the source's active call; other numbers are inactive results; ? = inconclusive; · = not tested or not shown; ! = a repeat was not active. Unless noted, calls come from the whole dose curve; as a rule, active = well fitted inhibition curve with a large enough effect; inconclusive = small, poorly fitted or top-dose-only effect, or another doubt; inactive = no such curve, though single readings can be large or run the other way. Potency is the fitted concentration of half-maximal effect.
SMILES,Pf growth 96h,RE007 growth inh,NS1 inh,Pf growth 48h,SARS PLpro yeast
CN(C)c1oc(-c2ccccc2Cl)nc1P(=O)(c1ccccc1)c1ccccc1,12µM*,17%,15%,·,-1%
CC(NC(=O)c1ccc(C(C)(C)C)cc1)C(c1cccs1)N1CCOCC1 (stereo not drawn),12µM*,7%,-9%,13µM*,1%
O=C(N/N=C/c1cccc(Cl)c1)C(c1ccncc1)N1CCOCC1 (stereo not drawn),?,6%,4%,18%,-2%
CC(=O)c1ccc(NC(=O)C(C)n2nc(-c3ccccc3)c3cc(Cl)ccc32)cc1 (stereo not drawn),1.2µM*,3%,9%,?,-1%
Cc1cc(NC(=O)CCC(=O)N(CC(=O)NC2CCCC2)c2ccccc2)no1,15µM*,-9%,-2%,?,1%
COc1cc(C(=O)Nc2nc(OC)c(-c3ccccc3)c(OC)n2)cc(OC)c1OC,·,-1%,6%,?,2%
COc1ccc(N2C(=O)CN(Cc3ccc(OC)c(OC)c3)C2=S)cc1,?,33%,·,-9%,-3%
COc1ccc(S(=O)(=O)N2CCCCCC2)cc1NC(=O)Cc1ccccc1,-3%,-8%,·,?,0%
CNC(=O)CSc1nnc(-c2ccco2)n1-c1cccc(C)c1,-13%,14%,8%,-21%,?
CC(C)c1ccc(NC(=O)C2Cc3c(-c4ccc(Cl)cc4)ccnc3O2)cc1 (stereo not drawn),·,-6%,·,·,·
O=C(Cc1ncc(C(F)(F)F)cc1Cl)NCc1cccnc1,32%,-11%,2%,-6%,0%
COc1ccc(-n2c(-c3ccc(Br)cc3)c[n+]3c2CCC3)cc1,?,-16%,·,6.6µM*,-8%
CCOC(=O)N/N=C\c1ccc([N+](=O)[O-])o1,8.3µM*,-16%,-29%,?,-6%
CCOc1ccc(S(=O)(=O)N(CC(=O)NCc2cccnc2)c2ccc(F)cc2)cc1,32%,0%,-12%,-12%,4%
COc1cc2c(cc1OC)/C(=C/C(=O)c1ccccc1F)NCC2,0%,-12%,-7%,-10%,-5%
Cc1cc(C)cc(N(CC(=O)O)S(=O)(=O)c2cccnc2)c1,·,·,-9%,·,·
CCC(=O)Nc1ccc(SC#N)cc1C,-21%,4%,-3%,·,-32%
COCCNCC(=O)N1CCCCCC1,12µM*,7%,·,-2%,-1%
COc1ccccc1OC(C)C(=O)N(Cc1ccco1)C1CCS(=O)(=O)C1 (stereo not drawn),?,1%,-8%,33%,2%
CC(C)Nc1ncnc2c1ncn2[C@H]1CN(C2CCCC2)C[C@@H](CO)O1,·,5%,·,·,·
COc1ccccc1C(=O)NCCN1CCN(C(=O)c2ccccc2OC)CC1,486%,2%,-7%,-15%,3%
CC(C)=CCC[C@H](C)C[C@@H]1Cc2[nH][nH]c(=O)c2[C@H](c2ccc(Cl)cc2)O1,·,7%,·,·,·
Cc1ccc(-c2c(C(=O)N(C)Cc3ccccc3)oc(=O)c3ccccc23)cc1,4.7µM*,13%,-12%,?,-47%
O=C(Nc1ccncc1)C1CCN(S(=O)(=O)c2cccc(C(F)(F)F)c2)CC1,9.3µM*,-16%,·,13µM*,3%
Cc1cccc(C)c1C(O)c1ncc(-c2ccc(F)cc2)[nH]1 (stereo not drawn),·,-16%,·,·,·
SMILES,Pf growth 96h,RE007 growth inh,NS1 inh,Pf growth 48h,SARS PLpro yeast
O=C(c1cnc2ccc3ccccc3c2c1)c1cc(F)ccc1O,?,-18%,-28%,3.7µM*,-1%
Oc1ccc(Br)cc1CNc1ccccn1,6.6µM*,-18%,-5%,?,-2%
Cc1ccc(NC(=O)c2ccc(NCCCN3CCC(C)CC3)c([N+](=O)[O-])c2)cc1F,-23%,?,·,1.2µM*,-2%
COc1ccc(S(=O)(=O)N2CCC3(CC2)OCCN3S(=O)(=O)c2cccs2)cc1OC,9.3µM*,-10%,·,?,-4%
COc1ccc(S(=O)(=O)Nc2cc3c4c(c2)CCC(=O)N4CCC3)cc1C,?,8%,·,?,7%
Cc1ccc(Sc2c(C(=O)Nc3ccc(F)cc3F)c(C(F)(F)F)nn2C)cc1,?,-5%,20%,?,-3%
CC(=O)Nc1nc2c(ncn2COCCOC(C)=O)c(=O)[nH]1,13µM*,·,9%,4%,0%
COc1cc(OC)c2c(c1C(CCN1CCOCC1)c1ccc(N(C)C)cc1)OC(=O)CC2c1ccc(N(C)C)cc1 (stereo not drawn),?,4%,-41%,10µM*,4%
CCC(Sc1nc2sc(C(=O)OC)c(C)c2c(=O)n1N)C(=O)NCC1CCCO1 (stereo not drawn),4.7µM*,-3%,2%,?,6%
Cc1ccc(/C=C/C(=O)N2CCN(S(=O)(=O)c3c(C)c(C)cc(C)c3C)CC2)o1,?,11%,18%,7.4µM*,-59%
O=C(NCc1ccc(Cl)cc1)C1CCN(C(=O)Cc2ccccc2)CC1,12µM*,-7%,-2%,15%,?
CC1CC(C)CN(C(=O)COC(=O)c2cc(S(=O)(=O)N3CCOCC3)ccc2F)C1 (stereo not drawn),2%,-15%,·,?,2%
Cc1ccc(-n2nc(C)c(NC(=O)CCl)c2C)cc1C,-1%,-2%,7%,4.1µM*,27%
CCN(CC)S(=O)(=O)c1ccc(N2CCCC2)c(NC(=O)c2ccc(N3CCCC3=O)cc2)c1,12µM*,12%,·,13µM*,0%
Cc1[nH]ccc2c1[nH]c1cc(=O)ccc12,10µM*,-1%,3%,13µM*,4%
CNC(=S)N(CCc1c(C)[nH]c2ccc(Cl)cc12)Cc1cc(OC)c(OC)c(OC)c1,?,-4%,20%,?,17%
CCCCCCN(C(=O)CCCCCN1C(=O)NC(c2ccc(-c3ccccc3)cc2)C(C(=O)OCc2ccccc2)=C1C)C(C(=O)NCCCC)c1ccc(-c2ccccc2)cc1 (stereo not drawn),0.26µM*,·,24%,0.83µM*,-3%
Cc1ccc(O)c(N=Nc2nccs2)c1,-67%,18µM*,·,?,-8%
CCOC(=O)C(CC)Sc1nc2c(c(=O)[nH]c(=O)n2C)n1CCc1ccccc1 (stereo not drawn),12µM*,13%,-12%,10µM*,5%
COc1ccccc1C(=O)NCC(=O)OCCCOC(=O)CNC(=O)c1ccccc1OC,29%,-27%,1%,16%,-2%
C=CCNc1nc(C(=O)OC(C)C(=O)c2ccc(C)cc2)cs1 (stereo not drawn),·,-12%,·,·,2%
CCOC(=O)CSc1nc2c(sc3ccc([N+](=O)[O-])cc32)c(=O)n1Cc1ccco1,33%,-11%,11%,6.6µM*,14%
COc1ccccc1C(C)NCC(=O)Nc1c(F)cccc1F (stereo not drawn),-11%,-5%,·,-10%,1%
CCOC(=O)N1CCN(C(=O)C2CCC(=O)N(Cc3ccccc3OC)C2)CC1 (stereo not drawn),·,7%,·,·,·
